Shown is part of a subset that was picked to be rich in the strongest signals.
Assays:
Assay in all cases: glycan array binding signal (z-score within array); higher = stronger binding
Settings in all cases: glycan notation: IUPAC condensed, linker removed
[1] = biological target: Fuc(a1-2)Gal(b1-3)GalNAc(a1-3)[Fuc(a1-2)]Gal(b1-4)GlcNAc
Summary of the method: (§1)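 Negative Z-scores can be read as non-binding. The Z-score is calculated within each array and then averaged across arrays of one protein sequence at different concentrations or buffers and across linkers. Arrays, 3228 in all, were curated from the Consortium for Functional Glycomics database and kept only where the protein sequence was available.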

[2] = biological target: Fuc(a1-2)Gal(b1-3)GlcNAc(b1-3)Gal(b1-4)Glc
Summary of the method: as §1

[3] = biological target: Fuc(a1-2)Gal(b1-3)GlcNAc6S
Summary of the method: as §1

[4] = biological target: Fuc(a1-2)Gal(b1-4)GlcNAc(b1-2)Man(a1-3)[Fuc(a1-2)Gal(b1-4)GlcNAc(b1-2)Man(a1-6)]Man(b1-4)GlcNAc(b1-4)[Fuc(a1-6)]GlcNAc
Summary of the method: as §1

[5] = biological target: Fuc(a1-2)Gal6S(b1-3)GlcNAc6S
Summary of the method: as §1

[6] = biological target: Fuc(a1-2)[Gal(a1-3)]Gal(b1-4)GlcNAc(b1-2)Man
Summary of the method: as §1

[7] = biological target: Fuc(a1-2)[GalNAc(a1-3)]Gal(b1-3)GalNAc(a1-3)[Fuc(a1-2)]Gal(b1-4)GlcNAc
Summary of the method: as §1

[8] = biological target: Fuc(a1-2)[GalNAc(a1-3)]Gal(b1-3)GlcNAc(b1-2)Man(a1-3)[Fuc(a1-2)[GalNAc(a1-3)]Gal(b1-3)GlcNAc(b1-2)Man(a1-6)]Man(b1-4)GlcNAc(b1-4)GlcNAc
Summary of the method: as §1

[9] = biological target: Fuc(a1-2)[GalNAc(a1-3)]Gal(b1-4)GlcNAc(b1-6)GalNAc
Summary of the method: as §1

[10] = biological target: Fuc(a1-3)[Gal(b1-4)]GlcNAc(b1-3)Gal(b1-3)[Fuc(a1-4)]GlcNAc
Summary of the method: as §1

[11] = biological target: Fuc(a1-3)[GalNAc(b1-4)]GlcNAc6S
Summary of the method: as §1

[12] = biological target: Gal(a1-3)Gal(b1-3)GlcNAc(b1-6)GalNAc
Summary of the method: as §1

[13] = biological target: Gal(a1-3)Gal(b1-4)[Fuc(a1-3)]GlcNAc
Summary of the method: as §1

[14] = biological target: Gal(b1-3)GalNAc(b1-4)[Neu5Ac(a2-3)]Gal(b1-4)Glc
Summary of the method: as §1

[15] = biological target: Gal(b1-3)GlcNAc(b1-3)Gal(b1-4)GlcNAc(b1-6)[Gal(b1-3)GlcNAc(b1-3)]Gal(b1-4)Glc
Summary of the method: as §1

[16] = biological target: Gal(b1-3)GlcNAc(b1-3)Gal(b1-4)[Fuc(a1-3)]GlcNAc
Summary of the method: as §1

[17] = biological target: Gal(b1-4)GlcNAc(b1-2)Man(a1-3)[Gal(b1-4)GlcNAc(b1-2)Man(a1-6)]Man(b1-4)GlcNAc(b1-4)[Fuc(a1-6)]GlcNAc
Summary of the method: as §1

[18] = biological target: Gal(b1-4)GlcNAc(b1-2)[Gal(b1-4)GlcNAc(b1-6)]Man(a1-6)[Gal(b1-4)GlcNAc(b1-2)Man(a1-3)]Man(b1-4)GlcNAc(b1-4)GlcNAc
Summary of the method: as §1

[19] = biological target: Gal(b1-4)GlcNAc(b1-3)Gal(b1-4)Glc
Summary of the method: as §1

[20] = biological target: Gal(b1-4)GlcNAc(b1-3)Gal(b1-4)GlcNAc(b1-3)Gal(b1-4)GlcNAc(b1-2)Man(a1-3)[Gal(b1-4)GlcNAc(b1-3)Gal(b1-4)GlcNAc(b1-3)Gal(b1-4)GlcNAc(b1-2)Man(a1-6)]Man(b1-4)GlcNAc(b1-4)GlcNAc
Summary of the method: as §1

[21] = biological target: Gal(b1-4)GlcNAc(b1-3)Gal(b1-4)GlcNAc(b1-3)Gal(b1-4)GlcNAc(b1-3)Gal(b1-4)GlcNAc(b1-2)Man(a1-3)[Gal(b1-4)GlcNAc(b1-3)Gal(b1-4)GlcNAc(b1-3)Gal(b1-4)GlcNAc(b1-3)Gal(b1-4)GlcNAc(b1-2)Man(a1-6)]Man(b1-4)GlcNAc(b1-4)GlcNAc
Summary of the method: as §1

[22] = biological target: Gal(b1-4)GlcNAc(b1-3)Gal(b1-4)GlcNAc(b1-3)Gal(b1-4)GlcNAc(b1-3)Gal(b1-4)GlcNAc(b1-2)Man(a1-3)[Gal(b1-4)GlcNAc(b1-3)Gal(b1-4)GlcNAc(b1-3)Gal(b1-4)GlcNAc(b1-3)Gal(b1-4)GlcNAc(b1-2)Man(a1-6)]Man(b1-4)GlcNAc(b1-4)[Fuc(a1-6)]GlcNAc
Summary of the method: as §1

[23] = biological target: Gal(b1-4)GlcNAc(b1-3)Gal(b1-4)GlcNAc(b1-6)[Gal(b1-3)]GalNAc
Summary of the method: as §1

[24] = biological target: Gal(b1-4)GlcNAc(b1-6)GalNAc
Summary of the method: as §1

Gal6S(b1-3)GlcNAc = biological target: Gal6S(b1-3)GlcNAc
Summary of the method: as §1

Gal6S(b1-3)GlcNAc6S = biological target: Gal6S(b1-3)GlcNAc6S
Summary of the method: as §1

GalNAc(b1-4)GlcNAc = biological target: GalNAc(b1-4)GlcNAc
Summary of the method: as §1

GalNAc(b1-4)GlcNAc6S = biological target: GalNAc(b1-4)GlcNAc6S
Summary of the method: as §1

[25] = biological target: GlcNAc(b1-2)Man(a1-3)[GlcNAc(b1-2)Man(a1-6)]Man(b1-4)GlcNAc(b1-4)GlcNAc
Summary of the method: as §1

[26] = biological target: GlcNAc(b1-2)[GlcNAc(b1-4)]Man(a1-3)[GlcNAc(b1-4)][GlcNAc(b1-2)[GlcNAc(b1-6)]Man(a1-6)]Man(b1-4)GlcNAc(b1-4)GlcNAc
Summary of the method: as §1

B1: YghJ (Escherichia coli), E3PJ90 (protein)
chain: MNKKFKYKKSLLAAILSATLLAGCDGGGSGSSSDTPPVDSGTGSLPEVKPDPTPNPEPTPEPTPDPEPTPEPIPDPEPTPEPEPEPVPTKTGYLTLGGSQRVTGATCNGESSDGFTFKPGEDVTCVAGNTTIATFNTQSEAARSLRAVEKVSFSLEDAQELAGSDDKKSNAVSLVTSSNSCPANTEQVCLTFSSVIESKRFDSLYKQIDLAPEEFKKLVNEEVENNAATDKAPSTHTSPVVPVTTPGTKPDLNASFVSANAEQFYQYQPTEIILSEGRLVDSQGYGVAGVNYYTNSGRGVTGENGEFSFSWGEAISFGIDTFELGSVRGNKSTIALTELGDEVRGANIDQLIHRYSTTGQNNTRVVPDDVRKVFAEYPNVINEIINLSLSNGATLGEGEQVVNLPNEFIEQFNTGQAKEIDTAICAKTDGCNEARWFSLTTRNVNDGQIQGVINKLWGVDTNYKSVSKFHVFHDSTNFYGSTGNARGQAVVNISNAAFPILMARNDKNYWLAFGEKRAWDKNELAYITEAPSIVRPENVTRETASFNLPFISLGQVGDGKLMVIGNPHYNSILRCPNGYSWNGGVNKDGQCTLNSDPDDMKNFMENVLRYLSNDRWLPDAKSSMTVGTNLETVYFKKHGQVLGNSAPFAFHKDFTGITVKPMTSYGNLNPDEVPLLILNGFEYVTQWGSDPYSIPLRADTSKPKLTQQDVTDLIAYMNKGGSVLIMENVMSNLKEESASGFVRLLDAAGLSMALNKSVVNNDPQGYPDRVRQRRSTPIWVYERYPAVDGKPPYTIDDTTKEVIWKYQQENKPDDKPKLEVASWQEEVEGKQVTQFAFIDEADHKTPESLAAAKQRILDAFPGLEVCKDSDYHYEVNCLEYRPGTDVPVTGGMYVPQYTQLDLSADTAKAMLQAADLGTNIQRLYQHELYFRTNGRQGERLNSVDLERLYQNMSVWLWNETKYRYEEGKEDELGFKTFTEFLNCYTNNAYVGTQCSAELKKSLIDNKMIYGEESSKAGMMNPSYPLNYMEKPLTRLMLGRSWWDLNIKVDVEKYPGVVNTNGETVTQNINLYSAPTKWFAGNMQSTGLWAPAQQEVSIESKSTVPVTVTVALADDLTGREKHEVSLNRPPRVTKTYDLKANDKVTFKVPYGGLIYIKGDSKEVQSADFTFTGVVKAPFYKDGKWQHDLNSPAPLGELESASFVYTTPKKNLNASNYTGGLEQFANDLDTFASSMNDFYGRDSEDGKHRMFTYKNLPGHKHRFANDVQISIGDAHSGYPVMNSSFSPNSTTLPTTPLNDWLIWHEVGHNAAETPLTVPGATEVANNVLALYMQDRYLGKMNRVADDITVAPEYLEESNGQAWARGGAGDRLLMYAQLKEWAEKNFDIKKWYPDGTPLPEFYSEREGMKGWNLFQLMHRKARGDEVSNDKFGGKNYCAESNGNAADTLMLCASWVAQTDLSEFFKKWNPGANAYQLPGASEMSFEGGVSQSAYNTLASLDLPKPEQGPETINQVTEHKMSAE
glycan array binding signal (z-score) [1]: -1.47 | glycan array binding signal (z-score) [2]: -0.678 | glycan array binding signal (z-score) [3]: 2.47 | glycan array binding signal (z-score) [4]: -0.129 | glycan array binding signal (z-score) [5]: 3.49 | glycan array binding signal (z-score) [6]: -1.3 | glycan array binding signal (z-score) [7]: -0.92 | glycan array binding signal (z-score) [8]: 0.546 | glycan array binding signal (z-score) [9]: 0.95 | glycan array binding signal (z-score) [10]: 2.74 | glycan array binding signal (z-score) [11]: 0.125 | glycan array binding signal (z-score) [12]: 0.282 | glycan array binding signal (z-score) [13]: -2.21 | glycan array binding signal (z-score) [14]: -0.276 | glycan array binding signal (z-score) [15]: 1.23 | glycan array binding signal (z-score) [16]: 2.4 | glycan array binding signal (z-score) [17]: 2.37 | glycan array binding signal (z-score) [18]: 0.576 | glycan array binding signal (z-score) [19]: 0.172 | glycan array binding signal (z-score) [20]: 0.559 | glycan array binding signal (z-score) [21]: -0.172 | glycan array binding signal (z-score) [22]: 2.84 | glycan array binding signal (z-score) [23]: -0.193 | glycan array binding signal (z-score) [24]: -0.103 | glycan array binding signal (z-score) (Gal6S(b1-3)GlcNAc): 0.437 | glycan array binding signal (z-score) (Gal6S(b1-3)GlcNAc6S): 2.04 | glycan array binding signal (z-score) (GalNAc(b1-4)GlcNAc): 1.36 | glycan array binding signal (z-score) (GalNAc(b1-4)GlcNAc6S): 0.943 | glycan array binding signal (z-score) [25]: 0.16 | glycan array binding signal (z-score) [26]: -0.048
